Screening data deposited in PubChem by NMMLSC.
MEKK3 PB1 HTS: modulators (inhibitors or enhancers) of MEK5 binding to human MEKK3 PB1 domain; bead-based flow cytometry, Alexa488-MEK5 binding to MEKK3; actives lie on both sides; 0 = blocked by unlabeled MEK5, 100 = vehicle; binding response (% of control), % at 10 µM; actives 1.4% (n = 290,000); AID 1529;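 active = binding response more than 3 SD above or below the average of its plate-row segment, actives on both sides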;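 note: Alexa488 bead fluorescence after subtracting the streptavidin-only scavenger bead signal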
MEKK2mut PB1 HTS: signal of MEK5 binding to mutant human MEKK2 PB1 domain. actives 0.35% (n = 290,000). bead flow cytometry, Alexa488-MEK5 binding to MEKK2 mutant. AID 1530. percent response, % at 10 µM; in the data active = percent response above about 24%, passing the limit was not always enough
GRK2 inh: human GRK2 inhibition via aptamer displacement; P25098; inhibition of aptamer binding, % at 10 µM; bead flow cytometry, FAM-aptamer displacement from GRK2; actives 0.59% (n = 330,000);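 active = inhibition of aptamer binding above 40%, roughly 3 SD of noise, on plates passing a quality check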;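 note: median bead fluorescence of bound FAM aptamer so fluorescent compounds give negative values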
Target sequence (P25098 whole entry, looked up): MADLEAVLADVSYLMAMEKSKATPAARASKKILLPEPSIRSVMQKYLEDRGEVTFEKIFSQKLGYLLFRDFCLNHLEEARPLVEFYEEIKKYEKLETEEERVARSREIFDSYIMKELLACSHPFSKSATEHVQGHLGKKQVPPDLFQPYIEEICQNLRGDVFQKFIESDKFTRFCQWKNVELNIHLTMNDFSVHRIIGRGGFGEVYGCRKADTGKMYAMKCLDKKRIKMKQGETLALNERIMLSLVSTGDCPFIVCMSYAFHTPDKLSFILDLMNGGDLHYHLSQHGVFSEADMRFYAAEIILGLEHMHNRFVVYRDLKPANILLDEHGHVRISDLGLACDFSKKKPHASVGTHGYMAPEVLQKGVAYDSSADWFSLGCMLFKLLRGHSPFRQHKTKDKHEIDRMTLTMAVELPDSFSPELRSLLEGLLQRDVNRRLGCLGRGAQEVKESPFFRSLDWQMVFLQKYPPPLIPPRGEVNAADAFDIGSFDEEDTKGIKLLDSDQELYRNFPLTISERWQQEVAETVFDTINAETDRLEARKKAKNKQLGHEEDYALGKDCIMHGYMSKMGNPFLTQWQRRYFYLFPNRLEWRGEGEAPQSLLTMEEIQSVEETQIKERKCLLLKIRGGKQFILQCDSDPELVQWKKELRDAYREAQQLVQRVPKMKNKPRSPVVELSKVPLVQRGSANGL
MEKK2wt PB1 HTS: raises or lowers MEK5 binding to wildtype human MEKK2 PB1 domain. Q9Y2U5. binding response (% of control), % at 10 µM. actives 1.1% (n = 290,000). bead flow cytometry, Alexa488-MEK5 binding to MEKK2 WT; actives lie on both sides. AID 1531; in the data active = binding response below about 67% or above about 130%
GRK2 inh confirm: human GRK2 inhibition confirmation, cherry pick 1 | shares compounds with GRK2 inh | bead-bound GRK2, FAM-aptamer displacement, flow cytometry | aptamer displacement, % at 10 µM | actives 4% (n = 2,000) | AID 504451;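 active = aptamer displacement above 40%, near three times the noise of non-fluorescent compounds, on plates passing quality checks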;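 note: negative values mostly reflect intrinsic compound fluorescence rather than true enhancement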
FAM quench CP1: aptamer fluorescence quenching in GRK2 counter-screen; shares compounds with GRK2 inh; Carboxyfluorescein RNA aptamer on beads, flow cytometry quenching; stronger effect = lower value; fluorescence response (% of DMSO), % at 10 µM; 2,000 tested, under 10 active;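 active = compounds that quench the bead-bound fluorescent RNA probe, cutting fluorescence to under half of the solvent control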;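 note: counterscreen run without GRK2 so only probe quenching by compound is measured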
GRK2 confirm 2: human GRK2 inhibition confirmation, cherry pick 2; shares compounds with GRK2 inh; bead-bound GRK2, FAM-aptamer displacement, flow cytometry; inhibition of aptamer binding, % at 10 µM; 360 tested, under 10 active;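 active = inhibition of aptamer binding above 40%, about triple the noise seen with nonglowing compounds, on plates passing quality control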;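 note: negative values mostly come from compounds that fluoresce themselves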
FAM quench SP: aptamer fluorescence quenching in GRK2 counter-screen; 360 tested, under 10 active; AID 588494; shares compounds with GRK2 inh; carboxyfluorescein RNA aptamer beads, flow cytometry quenching; stronger effect = lower value; fluorescence response vs DMSO, % at 10 µM;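 active = response vs DMSO under 50%, meaning signal dropped by over half, treated as fluorescence quencher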;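 note: labelled aptamer on streptavidin beads without GRK2 as a quench counter-screen; 100% = bead fluorescence of DMSO wells and lower means quenching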
Starred values were filed as active, the others as inactive; ? = inconclusive; . = no result given; ! = repeats disagree. This is a sample that favours compounds with a hit; in the whole collection about 2.5% have one here.

SMILES	MEKK3 PB1 HTS	MEKK2mut PB1 HTS	GRK2 inh	MEKK2wt PB1 HTS	GRK2 inh confirm	FAM quench CP1	others
CC(=O)Nc1ccc(NS(=O)(=O)c2ccc(C)cc2)c([N+](=O)[O-])c1	105.0	1.0	1.0	91.0	.	.
Cn1c(SCc2ccccc2Cl)nc2c1c(=O)[nH]c(=O)n2C	99.0	1.0	71.0*	101.0	-2.1	95.3
O=C(NCc1ccccc1)c1cccc(NC(=O)c2ccco2)c1	96.0	-2.0	2.0	95.0	1.9	93.5
O=C(NCc1ccc2c(c1)OCO2)c1ccc(Br)cc1	99.0	4.0	4.0	108.0	.	.
CC(C(=O)N1CCOCCOCCOCC1)N1C(=O)c2ccccc2C1=O (stereo not given)	104.0	7.0	86.0*	109.0	-1.1	98.1
Cc1ccc(NC(=O)N2CCCC2C(=O)Nc2c(C)cc(C)cc2C)cc1 (stereo not given)	109.0	5.0	0.0	106.0	.	.
Cc1ccccc1Nc1nc(N)nc(COC(=O)CCNS(=O)(=O)c2ccccc2)n1	.	.	2.0	.	.	.
CCOC(=O)Cc1nnc(Nc2cccc(C)c2)c2ccccc12	97.0	0.0	92.0*	96.0	11.0	132.7
NS(=O)(=O)c1ccc(NC(=O)CN2CCN(S(=O)(=O)/C=C/c3ccccc3)CC2)cc1	110.0	4.0	54.0*	105.0	6.2	101.1
CCCCC1(C)OC(=O)C(=Cc2ccc(-c3ccc(Cl)c(C(=O)O)c3)o2)C(=O)O1 (stereo not given)	94.0	-6.0	55.0*	96.0	-0.9	95.2
COc1cc(C(=O)N[C@H](C(=O)OCC(=O)NC2CCCCCC2)C(C)C)cc(OC)c1OC	.	.	0.0	.	.	.
CC(C)Cc1nc2oc3c(=O)[nH]cnc3c2c2c1CCC2	106.0	-1.0	93.0*	103.0	0.6	100.1
CC(C)CCOc1cccc(OCC(=O)Nc2ccncc2)c1	100.0	5.0	0.0	104.0	.	.
O=C(NCc1ccco1)c1cccc(NC(=O)c2ccco2)c1	97.0	11.0	0.0	101.0	-3.0	100.7
Fc1cccc(Nc2c3c(nc4ccccc24)CCC3)c1	105.0	7.0	0.0	108.0	.	.	GRK2 confirm 2=0.7;FAM quench SP=100.0
COc1cc2nc(N3CCNCC3)nc(N)c2cc1OC	99.0	-3.0	15.0	106.0	.	.
Nc1n[nH]c(-c2ccc(F)cc2)n1	97.0	-1.0	2.0	98.0	.	.
CN(C)CCNc1c2c(nc3ccccc13)CCC2	105.0	9.0	0.0	113.0	.	.	GRK2 confirm 2=4.4;FAM quench SP=100.0
Cc1cn(C2OC(COC(=O)c3ccccc3)C(OC(=O)c3ccccc3)C2OC(=O)c2ccccc2)c(=O)[nH]c1=O (stereo not given)	99.0	-4.0	100.0*	?	-1.1	103.7
C=CCN=C(NC#N)SC	105.0	6.0	0.0	102.0	.	.
Cc1cn(C2OC(COC(=O)c3ccccc3)C(O)C2O)c(=O)[nH]c1=O (stereo not given)	100.0	3.0	0.0	99.0	.	.
CC(NC(=O)CCN1N=C(c2ccccc2)CCC1=O)c1ccc2c(c1)OCCO2 (stereo not given)	95.0	-13.0	2.0	96.0	.	.
NS(=O)(=O)c1ccc2nc(NC(=O)c3ccc(Br)o3)sc2c1	102.0	-6.0	54.0*	93.0	3.5	92.6
O=C(Nc1cccnc1)c1ccccc1Cl	98.0	0.0	81.0*	103.0	-1.9	97.4
O=C(NCc1ccc(F)cc1)C1CCCN(S(=O)(=O)c2ccc(-n3cnnn3)cc2)C1 (stereo not given)	102.0	2.0	2.0	100.0	3.4	98.9
SMILES	MEKK3 PB1 HTS	MEKK2mut PB1 HTS	GRK2 inh	MEKK2wt PB1 HTS	GRK2 inh confirm	FAM quench CP1	others
COc1ccc(C(=O)Nc2ccccc2NC(=O)c2ccco2)cc1OC	94.0	-2.0	44.0*	100.0	2.6	96.7
COc1cc(OC)cc(C(=O)NCC(=O)NC(C)c2ccccc2)c1 (stereo not given)	104.0	11.0	0.0	105.0	.	.
CC1CN(C(=O)CCC(=O)N2CCCCC2)c2ccccc2O1 (stereo not given)	101.0	0.0	0.0	101.0	.	.
Cc1ccsc1C1Nc2ccccc2-c2nc3ccccc3n21 (stereo not given)	103.0	0.0	0.0	108.0	.	.
Cn1c(Oc2ccccc2)c(C=O)c2ccccc21	103.0	1.0	53.0*	100.0	-6.6	97.4
COc1cccc(OC)c1NC(=O)Cn1nc(C)c2ccccc2c1=O	103.0	2.0	2.0	105.0	.	.
CCOc1ccc(S(=O)(=O)N(CC)CC(=O)NC2CC2)cc1	101.0	4.0	3.0	103.0	.	.
O=C(NCC(=O)N1CCOCC1)c1ccccc1	101.0	-2.0	1.0	99.0	.	.
COc1cccc(NC(=O)c2cccnn2)c1	104.0	2.0	41.0*	103.0	-0.1	97.7
NC(=O)c1ccsc1NC(=O)CSc1nnc(Nc2ccccc2)s1	107.0	7.0	0.0	102.0	.	.
c1coc(-c2nnc(-c3ccco3)nn2)c1	98.0	2.0	88.0*	101.0	6.0	102.8
CC1CCN(C(=O)CCCC(=O)N2CCC(C)CC2)CC1	100.0	8.0	1.0	107.0	.	.
CC(=O)c1ccc(S(=O)(=O)N(CCCO)Cc2cc3cc(C)ccc3[nH]c2=O)cc1	105.0	6.0	2.0	108.0	.	.
O=c1[nH]c(Cc2cccc(C(F)(F)F)c2)nc2ccccc12	84.0	-5.0	0.0	90.0	-0.5	100.3
COC(=O)Cc1nnc(Nc2cccc(C)c2)c2ccccc12	105.0	15.0	3.0	105.0	.	.
O=C(Nc1cc([N+](=O)[O-])ccc1O)c1cccc(NC(=O)c2ccco2)c1	104.0	8.0	78.0*	109.0	1.4	102.8
CNc1nc(NCc2ccccc2)c2ccccc2n1	94.0	13.0	0.0	124.0	.	.
Cc1cc(C)c2[nH]c(C(=O)N3CCC(n4nccc4NC(=O)C4CC4)CC3)c(C)c2c1	95.0	-4.0	0.0	95.0	.	.
CCC1CCCCN1Cc1nc2c(c(=O)n(C)c(=O)n2C)n1CCC(C)C (stereo not given)	115.0	4.0	4.0	111.0	0.1	101.7
COc1cc(NC(=O)COc2ccccc2C)ccc1NC(=O)c1ccco1	104.0	9.0	51.0*	112.0	.	.	GRK2 confirm 2=-3.7;FAM quench SP=101.0
CCC1Nc2ncnc(N3CCCCC3)c2N(Cc2ccc(OC)cc2)C1=O (stereo not given)	.	.	7.0	.	.	.
O=S(=O)(Nc1nc2ccccc2nc1NCC1CCCO1)c1cccc(Cl)c1 (stereo not given)	120.0	15.0	0.0	112.0	.	.
